Reference: PubChem BioAssay (NCATS)
Records with an inconclusive call do not appear. Activity calls are given as the source filed them. The call rests on the fitted dose curve; in most records, active means well fitted cell-killing curve with a large enough effect; inconclusive means small, poorly fitted or top-dose-only effect, or effect the other way; inactive means no such curve, though single readings can be large or run the other way.

Assay: Quantitative High-Throughput drug screen in 47 multiple myeloma cell lines against the NCATS MIPE library collection: KMS20_JCRB cell viability assay (AID 1918973); further: nearly all actives have a fitted effect of over 45% in size
Settings: CellTiter-Glo ATP, 48 h; series mostly up to 45.8 µM
From the text: PI: Beverly A. Mock Ph.D.
Laboratory of Cancer Biology and Genetics,
Center for Cancer Research, National Cancer Institute,
National Institute of Health, Bethesda, Maryland
Drug resistance and disease progression are common in multiple myeloma (MM) patients, underscoring the need for new therapeutic combinations. […] We hypothesized that effective combinations would reduce MYC expression and enhance p16 activity. […] These preclinical data identify potentially useful drug combinations for evaluation in drug-resistant MM and reveal potential mechanisms of combined drug sensitivity.
Described herein is the primary MIPE qHTS used to cherrypick compounds. Validated compounds were then further tested for potential synergistic activiy.
[1] Peat TJ, Gaikwad SM, Dubois W, Gyabaah-Kessie N, Zhang S, Gorjifard S, Phyo Z, Andres M, Hughitt VK, Simpson RM, Miller MA, Girvin AT, Taylor A, Williams D, D'Antonio N, Zhang Y, Rajagopalan A, Flietner E, Wilson K, Zhang X, Shinn P, Klumpp-Thomas C, McKnight C, Itkin Z, Chen L, Kazandijian D, Zhang J, Michalowski AM, Simmons JK, Keats J, Thomas CJ, Mock BA. Drug combinations identified by high-throughput screening promote cell cycle transition and upregulate Smad pathways in myeloma. Cancer Lett. 2023 Aug 1;568:216284. doi: 10.1016/j.canlet.2023.216284. Epub 2023 Jun 24. PMID: 37356470; PMCID: PMC10408729.
SEQUENCE No. (e.g., 1, 2, 3, etc.); […] (e.g., Cells, Incubation, Reagent, etc.); VALUE and DESCRIPTION.
1; Cells; 5 uL; white, solid bottom 1536-well Greiner assay plate.
2; Compounds; 23 nL; Kalypsis pin tool (Wako USA) equipped with a 1536-well pin head to transfer to the assay plates.
3; Incubation; 48 hours; 37C incubation.
4; Reagent;5uL; CellTiter Glo (Promega).
5; Detector; 425V; Luminescence; Viewlux PerkinElmer.
NOTES (numbers refer to Sequence numbers above)
1. The cell-based screening methods employed in this study were like those previously published. Briefly, the corresponding myeloma cell lines were screened in 1,536-well plates with 500 cells, 5-uL per well for inhibition of cell viability (assessed by measuring ATP levels with CellTiterGlo).
2. NCATS MIPE 4.0 library of approved and investigational drugs were added using the Kalypsis pin tool. Wells treated with DMSO only for 100% viability and media only wells for 0% viability were used as controls.
3. The assay plates were covered and incubated for 48 hours in a 37C, 5% CO2 incubator with controlled humidity.
4. After 48 hours, CellTilter-GloTM luminescent substrate mix (Promega) reagent was added to the assay plate and plates we incubated for 5 min at room temperature.
5. Signal was measured as median relative luminescence units on a ViewLux (PerkinElmer) multiplate reader.
[1] Heske CM, Davis MI, Baumgart JT, Wilson K, Gormally MV, Chen L, Zhang X, Ceribelli M, Duveau DY, Guha R, Ferrer M, Arnaldez FI, Ji J, Tran HL, Zhang Y, Mendoza A, Helman LJ, Thomas CJ. Matrix Screen Identifies Synergistic Combination of PARP Inhibitors and Nicotinamide Phosphoribosyltransferase (NAMPT) Inhibitors in Ewing Sarcoma. Clin Cancer Res. 2017 Dec 1;23(23):7301-7311. doi: 10.1158/1078-0432.CCR-17-1121. Epub 2017 Sep 12. PMID: 28899971; PMCID: PMC6636827.
Potency means the concentration at half of the fitted maximal effect.

Row | SMILES | Potency
1 | COc1ccccc1OCC(O)CN1CCN(CC(=O)Nc2c(C)cccc2C)CC1 (stereo not given) | inactive
2 | CC1(C)O[C@H]2CC(=O)OC[C@]23[C@H]2CC[C@@]4(C)[C@H](c5ccoc5)OC(=O)[C@H]5O[C@]54[C@]2(C)C(=O)C[C@@H]13 | inactive
3 | COc1ccc2[nH]cc(CCNC(C)=O)c2c1 | inactive
4 | NCCS(=O)(=O)O | inactive
5 | CN(C)C(=N)N=C(N)N | inactive
6 | COc1ccc2c(c1)c(CC(=O)O)c(C)n2C(=O)c1ccc(Cl)cc1 | 9.35 µM (active)
7 | CCOC(=O)C(C)(C)Oc1ccc(Cl)cc1 | inactive
8 | Cc1ccccc1N1C(=O)c2cc(S(N)(=O)=O)c(Cl)cc2NC1C (stereo not given) | inactive
9 | CC12CC3CC(C)(C1)CC(N)(C3)C2 | 20.9 µM (active)
10 | Cn1c(=O)c2[nH]cnc2n(C)c1=O | inactive
11 | CC[C@@]1(O)C(=O)OCc2c1cc1n(c2=O)Cc2cc3c(CN(C)C)c(O)ccc3nc2-1 | 0.235 µM (active)
12 | CN(C)c1nc(N(C)C)nc(N(C)C)n1 | inactive
13 | NC(=O)OCC(COC(N)=O)c1ccccc1 | inactive
14 | Clc1ccc2c(c1)C(N1CCNCC1)=Nc1ccccc1O2 | 20.9 µM (active)
15 | CN1CCC(=C2c3ccccc3C=Cc3ccccc32)CC1 | 9.35 µM (active)
16 | O=C(C1CCCCC1)N1CC(=O)N2CCc3ccccc3C2C1 (stereo not given) | inactive
17 | C[C@](N)(Cc1ccc(O)c(O)c1)C(=O)O | 16.6 µM (active)
18 | CN(C)CCC=C1c2ccccc2C=Cc2ccccc21 | 14.8 µM (active)
19 | CC#C[C@]1(O)CC[C@H]2[C@@H]3CCC4=CC(=O)CCC4=C3[C@@H](c3ccc(N(C)C)cc3)C[C@@]21C | 0.743 µM (active)
20 | CC(=O)OCC(CCn1cnc2cnc(N)nc21)COC(C)=O | inactive

Row | SMILES | Potency
21 | CC(C)NCC(O)c1ccc(O)c(O)c1 (stereo not given) | 1.18 µM (active)
22 | CN(C)CCOC(c1ccccc1)c1ccccc1 | 18.7 µM (active)
23 | O=C(Nc1ccc([N+](=O)[O-])cc1Cl)c1cc(Cl)ccc1O | 0.59 µM (active)
24 | COc1ccc(C2CNC(=O)C2)cc1OC1CCCC1 (stereo not given) | inactive
25 | Nc1nc2c(ncn2COC(CO)CO)c(=O)[nH]1 | 1.05 µM (active)
26 | O=C1c2c(O)ccc(O)c2C(=O)c2c(NCCNCCO)ccc(NCCNCCO)c21 | 0.132 µM (active)
27 | CN(C)CCCN1c2ccccc2CCc2ccc(Cl)cc21 | 1.87 µM (active)
28 | NC(=O)NO | 0.0935 µM (active)
29 | O=C(CCCN1CCC(O)(c2ccc(Cl)cc2)CC1)c1ccc(F)cc1 | 13.2 µM (active)
30 | CNCCCC12CCC(c3ccccc31)c1ccccc12 | 13.2 µM (active)
31 | NCCCCCC(=O)O | inactive
32 | COc1cc2nc(N3CCN(C(=O)c4ccco4)CC3)nc(N)c2cc1OC | 8.33 µM (active)
33 | COc1cc2nc(N(C)CCCNC(=O)C3CCCO3)nc(N)c2cc1OC (stereo not given) | inactive
34 | CN1CCC(=C2c3ccccc3CC(=O)c3sccc32)CC1 | inactive
35 | CCN1CCCC1CNC(=O)c1cc(S(=O)(=O)CC)c(N)cc1OC (stereo not given) | inactive
36 | CC(C)C(=O)Nc1ccc([N+](=O)[O-])c(C(F)(F)F)c1 | 7.43 µM (active)
37 | CN(C)C(=O)C(CCN1CCC(O)(c2ccc(Cl)cc2)CC1)(c1ccccc1)c1ccccc1 | 14.8 µM (active)
38 | Cc1cc(C(C)(C)C)cc(C)c1CC1=NCCN1 | inactive
39 | COc1nc(C)nc(Cl)c1NC1=NCCN1 | 9.35 µM (active)
40 | CC(CCc1ccc(O)cc1)NCCc1ccc(O)c(O)c1 (stereo not given) | inactive
